SMN2 splice up = qHTS Assay for Enhancers of SMN2 Splice Variant Expression. HEK293 SMN2-luciferase splicing reporter, luminescence, 30-36 h. Potency, µM (series often up to 46.1 µM), hits mostly activators. 210,000 tested, 2.8% active; also: nearly all actives have a fitted effect of over 55% in size
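qHTS luciferase splicing reporter: luminescence rises when SMN2 exon 7 is included in transfected HEK293 cells. Compound exposure lasted 30-36 h at 37C, with 4.5 mM final sodium butyrate as control, followed by a ONE-Glo read.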
FLuc counter = qHTS profiling assay for firefly luciferase inhibitor/activator using purifed enzyme and Km concentrations of substrates (counterscreen for miR-21 project) | Luciferin 4-monooxygenase (Photinus pyralis), P08659 | purified FLuc, Km substrates, luminescence inhibition | Potency, µM (highest dose often 57.5 µM), actives largely listed as inhibitors | 360,000 tested, 6.9% active; also: nearly all actives have a fitted effect of over 55% in size
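Purified P. pyralis luciferase (10nM final) with 10uM D-luciferin and 10uM ATP (Km levels) in 50mM Tris acetate pH 7.5, 10mM Mg acetate, 0.01% Tween-20, 0.05% BSA; qHTS 6-point titration, ~60 µM downward; luminescence read.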
ELG1 genotoxic = qHTS screen for small molecules that induce genotoxicity in human embryonic kidney (HEK293T) cells expressing luciferase-tagged ELG1. HEK293T ELG1-luciferase reporter, luminescence, 16 h. Potency, µM (top dose mostly 46 µM), hits mostly activators. 330,000 tested, 1.3% active. AID 504466, 2011; also: nearly all actives have a fitted effect of over 60% in size
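Reporter readout depends on ELG1 protein level, which increases with genetic stress. After 16 hr compound exposure at 37 °C, luciferase activity was quantified using ONE-Glo.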
NPC1 prom act = qHTS Assay for NPC1 Promoter Activators; Potency, µM (doses to about 9.22 µM), hits mostly activators; AID 485313, 2010; Huh7 NPC1 promoter luciferase reporter, 24 h; 320,000 tested, 2.4% active; also: nearly all actives have a fitted effect of over 60% in size
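Luminescence read-out of NPC1 promoter-driven luciferase in stably transfected Huh7 cells; compounds delivered in DMSO and left 24 h at 37C, 5% CO2, qHTS titration format.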
ELG1 repair inh = qHTS screen for small molecules that inhibit ELG1-dependent DNA repair in human embryonic kidney (HEK293T) cells expressing luciferase-tagged ELG1; Potency, µM (titrated, usually from 46.1 µM), hits mostly inhibitors; 330,000 tested, 2.3% active; HEK293T ELG1-luciferase reporter, luminescence, 16 h; DNA damage induced by 5-fluorouridine; also: nearly all actives have a fitted effect of over 55% in size
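Reporter activity after DNA damage by 5-fluorouridine is monitored. Compound-treated cells incubate 16 hr at 37 °C, then ONE-Glo is added for 30 min before luminescence reading.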
Rab9 promoter act = qHTS Assay for Rab9 Promoter Activators; Huh7 Rab9 promoter-luciferase reporter, luminescence, 24 h; Potency, µM (highest dose often 9.22 µM), hits mostly activators; 320,000 tested, 2.8% active; also: nearly all actives have a fitted effect of over 60% in size
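Luminescence from Amplite-detected luciferase (10 minutes, ambient) reports Rab9 promoter activation. Before that, stable Rab9-luciferase Huh7 cells (1500/well, reduced-serum OP-MEM I plus 10% FBS) were exposed to compound for 24 hours at 37C.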
ELG1 FLuc counter = qHTS screen for small molecules that inhibit ELG1-dependent DNA repair: Hit Confirmation in Cell-Based Luciferin Assay. shares compounds with ELG1 repair inh. cell-free firefly luciferase luminescence counter-screen, ViewLux. Potency, µM (highest dose often 46.1 µM), hits mostly inhibitors. 350 tested, 3% active
ELG1-Luc inh = HTS assay for small molecules that inhibit ELG1-dependent DNA repair in human embryonic kidney (HEK293T) cells expressing luciferase-tagged ELG1: Hit Confirmation; 670 tested, 68% active; Potency, µM (series often up to 46.1 µM), hits mostly inhibitors; AID 624248, 2012; shares compounds with ELG1 repair inh; HEK293T ELG1-luciferase levels, luminescence; cells co-treated with 5-fluorouridine; also: nearly all actives have a fitted effect of over 55% in size
ELG1 MMS Luc = inhibits ELG1-dependent repair under MMS stimulation in HEK293T cells | HEK293T luciferase-tagged ELG1 level, MMS stimulated | 670 tested, 53% active | Potency, µM (titrated, usually from 46.1 µM), usual class: inhibitors | shares compounds with ELG1 repair inh | AID 624249; also: nearly all actives have a fitted effect of over 60% in size
ELG1 5-FU = qHTS screen for small molecules that inhibit ELG1-dependent DNA repair: Hit Confirmation with 5FU Viability | shares compounds with ELG1 repair inh | cell viability with 5-FU, ELG1-dependent repair | Potency, µM (titrated, usually from 46.1 µM), most hits filed as cytotoxic | 670 tested, under 10 active;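 also: ELG1-luc HEK293T cells cotreated with 5-fluorouridine at 10 µM final; viability measured 16 h after compound addition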
ELG1 MMS viab = qHTS screen for small molecules that inhibit ELG1-dependent DNA repair: Hit Confirmation with MMS Viability. Cell viability with MMS, ELG1-dependent DNA repair. AID 624251, 2012. Potency, µM (doses to about 46.1 µM), hits mostly cytotoxic. shares compounds with ELG1 repair inh. 670 tested, 33% active;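 also: ELG1-luc HEK293T cells co-treated with 10 µM MMS; viability read 16 h after compound addition; nearly all actives have a fitted effect of over 60% in size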
Cell viab unstim = qHTS screen for small molecules that inhibit ELG1-dependent DNA repair: Hit Confirmation with Unstimulated Viability Assay | shares compounds with ELG1 repair inh | AID 624252, 2012 | cell viability counter-screen, unstimulated, luminescence | 900 tested, 8% active | Potency, µM (series often up to 45.9 µM), actives largely listed as cytotoxic;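 also: compound exposure lasted 16 hours before reading; nearly all actives have a fitted effect of over 55% in size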
FLuc biochem = qHTS screen for small molecules that inhibit ELG1-dependent DNA repair: Hit Confirmation in Biochemical Luciferin Assay; shares compounds with ELG1 repair inh; purified firefly luciferase, luminescence counter-screen; Potency, µM (series often up to 57.5 µM), most hits filed as inhibitors; 350 tested, 10% active; AID 624253, 2012
Hits are given with their value; [ ] = another dose, or the depositor's remark. Hits are enriched below; roughly 9.4% of the tested compounds scored in any of these assays. Calls follow the shape of the dose curve; as a rule, active = well fitted curve in the direction sought with a large enough effect; inconclusive = small, poorly fitted or top-dose-only effect, or another doubt; inactive = no such curve, though single readings can be large; an effect the other way counts as inactive or inconclusive.

Screening COc1ccc([C@@H](Nc2ncccn2)c2cc3c(cc2O)OCO3)cc1 returned SMN2 splice up inactive[9.22 µM].
Cc1ccc(S(=O)(=O)NCc2ccc(C(=O)N3CCN(c4ccc([N+](=O)[O-])cc4)CC3)cc2)cc1 was read as FLuc counter inactive, ELG1 genotoxic inactive, NPC1 prom act inactive, ELG1 repair inh 2.3µM, Rab9 promoter act inactive, ELG1-Luc inh 7.9µM, ELG1 MMS Luc 1.6µM, ELG1 5-FU inactive, ELG1 MMS viab 1.8µM and Cell viab unstim inconclusive.
For CCN(CC)S(=O)(=O)c1cc(C(=O)N=c2sccn2C)ccc1OC the results were FLuc counter inactive, ELG1 genotoxic inactive, NPC1 prom act inactive, ELG1 repair inh inactive and Rab9 promoter act inactive.
`COc1ccc(OC)c(CNC(=O)c2nn(C)c3c2CS(=O)(=O)c2ccccc2-3)c1` gave FLuc counter inactive, ELG1 genotoxic inactive, NPC1 prom act inactive, ELG1 repair inh 3.3µM, Rab9 promoter act inactive, ELG1-Luc inh 11µM, ELG1 MMS Luc inactive, ELG1 5-FU inactive, ELG1 MMS viab inactive and Cell viab unstim inconclusive.
Screening CCOc1ccccc1CNc1ncnc2c1nc1n2CCCC1 returned FLuc counter inactive.
For CCn1cc(C(=O)Nc2ccc3c(c2)OCCO3)c2cc(OC)c(OC)cc2c1=O the results were SMN2 splice up inactive, FLuc counter inactive, ELG1 genotoxic inactive, NPC1 prom act inactive, ELG1 repair inh 5.8µM, Rab9 promoter act inactive, ELG1 FLuc counter inactive, ELG1-Luc inh 7.1µM, ELG1 MMS Luc inconclusive, ELG1 5-FU inconclusive, ELG1 MMS viab inconclusive, Cell viab unstim inconclusive and FLuc biochem inactive.
`CCOc1cccc(C(=O)N(Cc2ccc(C(C)C)cc2)C2CCS(=O)(=O)C2)c1` (stereo not given) gave SMN2 splice up inactive and FLuc counter inactive.
O=C1OC(Cc2ccccn2)C(O)=C1C1=NCCCN1 (stereo not given) was read as SMN2 splice up inconclusive, FLuc counter inactive, ELG1 genotoxic inactive, NPC1 prom act inactive, ELG1 repair inh inconclusive and Rab9 promoter act inactive.
Screening O=C(/C=C/C#Cc1cccc(NS(=O)(=O)c2ccccc2)c1)NO returned Cell viab unstim inconclusive.
Screening CCOc1ccc(-n2cc(C(=O)Nc3cccc(OC)c3)c3cc(OC)c(OC)cc3c2=O)cc1 returned SMN2 splice up inactive, FLuc counter inactive, ELG1 genotoxic inactive, NPC1 prom act inactive, ELG1 repair inh inconclusive, Rab9 promoter act inactive, ELG1 FLuc counter inactive, ELG1-Luc inh 11µM, ELG1 MMS Luc 25µM, ELG1 5-FU inconclusive, ELG1 MMS viab inactive, Cell viab unstim inactive and FLuc biochem inactive.
Screening CCN(CC)C(=O)c1sc2nc(N3CCOCC3)c3c(c2c1N)CCCC3 returned SMN2 splice up inactive, FLuc counter inconclusive, ELG1 genotoxic inactive, NPC1 prom act inactive, ELG1 repair inh 6.5µM, Rab9 promoter act inactive, ELG1 FLuc counter inactive, ELG1-Luc inh 11µM, ELG1 MMS Luc inactive, ELG1 5-FU inconclusive, ELG1 MMS viab inactive, Cell viab unstim inactive and FLuc biochem inactive.
Cc1cccn2c(=O)cc(CSc3nnc(NC(=O)C(C)C)s3)nc12 was read as FLuc counter inactive.
Cc1ccc(-n2nc3c(=O)n(CC(=O)NCCc4ccccc4C)nc(C)c3c2C)cc1 was read as FLuc counter inactive, ELG1 genotoxic inactive, NPC1 prom act inactive, ELG1 repair inh 3.7µM, Rab9 promoter act inactive, ELG1-Luc inh inconclusive, ELG1 MMS Luc 10µM, ELG1 5-FU inactive, ELG1 MMS viab 10µM and Cell viab unstim inconclusive.
Screening CCCCSc1nc2ccc(Nc3nc(N4CCOCC4)nc(N4CCOCC4)n3)cc2s1 returned SMN2 splice up inactive, FLuc counter inactive, ELG1 genotoxic inactive, NPC1 prom act inactive, ELG1 repair inh 16µM, Rab9 promoter act inactive, ELG1 FLuc counter inactive, ELG1-Luc inh 13µM, ELG1 MMS Luc inconclusive, ELG1 5-FU inconclusive, ELG1 MMS viab inactive, Cell viab unstim inactive and FLuc biochem inactive.
`COC1=C2C[C@@H](C)C[C@H](OC)[C@H](O)[C@@H](C)/C=C(\C)[C@H](OC(N)=O)[C@@H](OC)/C=C\C=C(/C)C(=O)NC(=CC1=O)C2=O` gave ELG1-Luc inh 1.4µM, ELG1 MMS Luc 2µM, ELG1 5-FU inconclusive, ELG1 MMS viab 14µM and Cell viab unstim inconclusive.

High-throughput results: PubChem, National Center for Advancing Translational Sciences (NCATS)
